Source: PubChem BioAssay AID1851 (National Center for Advancing Translational Sciences (NCATS), 2009)
Among all 16,000 compounds or so, about 5,100 (32%) were called active. Another 25% or so got no clear call; they are omitted. The list shows a part of the results. Values without a mark were called inactive. Calls come from the whole dose curve; as a rule, active = well fitted curve in the direction sought with a large enough effect; inconclusive = small, poorly fitted or top-dose-only effect, or effect the other way; inactive = no such curve, though single readings can be large or run the other way.

target: Cytochrome P450 3A4 (Homo sapiens) (UniProt P08684); experiment: Cytochrome panel assay with activity outcomes; details: recombinant CYP, pro-luciferin dealkylation, luminescence, p450-cyp3a4; series mostly up to 57.1 µM
% is set by controls: 0 for no effect and ±100 for the full control effect.

Chain of Cytochrome P450 3A4 (Homo sapiens) (P08684 whole entry, looked up): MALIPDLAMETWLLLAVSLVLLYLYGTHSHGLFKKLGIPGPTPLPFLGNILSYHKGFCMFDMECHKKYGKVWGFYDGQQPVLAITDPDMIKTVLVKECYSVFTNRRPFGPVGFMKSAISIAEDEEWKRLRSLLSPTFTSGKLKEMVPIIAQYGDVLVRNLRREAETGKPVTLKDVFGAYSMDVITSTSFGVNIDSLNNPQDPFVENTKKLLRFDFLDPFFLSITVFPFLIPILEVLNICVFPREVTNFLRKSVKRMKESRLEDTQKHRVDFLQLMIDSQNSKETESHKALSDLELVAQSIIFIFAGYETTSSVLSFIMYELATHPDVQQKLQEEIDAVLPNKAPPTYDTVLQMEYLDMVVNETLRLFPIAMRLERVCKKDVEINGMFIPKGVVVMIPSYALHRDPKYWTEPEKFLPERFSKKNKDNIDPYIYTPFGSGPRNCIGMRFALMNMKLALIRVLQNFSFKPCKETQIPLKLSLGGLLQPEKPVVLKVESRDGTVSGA

Structure (SMILES)	AC50	activity, negative = inhibition
CN(C)CCN1C(=O)C(O)=C(C(=O)c2cc3ccccc3o2)C1c1cccc(Br)c1 (stereo not drawn)	–	27.7% [at 2.29 µM]
CCOC(=O)c1ccc(-c2ccc(CO)o2)cc1	–	1.82% [at 2.29 µM]
N#Cc1cccc(-c2cncnc2NCc2cccs2)c1	1.26 µM (active)	–
COc1ccc(C[C@@H]2C(=O)N[C@H](C)C(=O)N(C)[C@@H]3Cc4ccc(cc4)Oc4cc(ccc4O)C[C@H](C(=O)N[C@@H](C)C(=O)N[C@H](C)C(=O)N2C)N(C)C3=O)cc1	3.98 µM (active)	–
NC(N)=N/N=C\c1ccc(O)c(C(=O)O)c1	–	-5.15% [at 11.4 µM]
O=C(/C=C/c1ccc2c(c1)OCO2)NCCSCc1cccc(Cl)c1	–	18.2% [at 2.29 µM]
Cc1cccc(NC(=O)CC2Nc3cccc4cccc(c34)NC2=O)c1 (stereo not drawn)	2.51 µM (active)	–
NC(=O)NC(=O)Nc1ccccc1Cl	inactive	–
CN(C)c1ccc(N=Cc2nc(-c3ccccc3)oc2O)cc1	14.1 µM (active)	–
C[C@@H]1O[C@@H](n2cc(F)c(=O)[nH]c2=O)[C@H](O)[C@@H]1O	inactive	–
CCC(C)N1C(=O)S/C(=C/c2ccc(Sc3nc4ccccc4[nH]3)o2)C1=O (stereo not drawn)	1.12 µM (active)	–
COc1cc2c(C(=O)NCc3ccc(C)o3)cn(CC(C)C)c(=O)c2cc1OC	–	-15.9% [at 2.29 µM]
Cc1ccc(-n2nc3c(c2NC(=O)c2cccs2)CSC3)cc1	12.6 µM (active)	–
Cc1nnc(SCC(=O)N2CC(=O)Nc3ccccc32)n1Cc1ccccc1	7.94 µM (active)	–
Nc1nc(=O)c2[nH]cnc2n1O	–	-2.96% [at 11.4 µM]
COc1ccc(/C=N/NC(=O)CCCC(=O)NC2CCCCC2)cc1	12.6 µM (active)	–
CCNc1ncc2nc(-c3ccccc3)c(=O)n(C3CC3)c2n1	inactive	–
N#CN(CC(N)=O)c1nc(N2CCCCC2)nc(N2CCCCC2)n1	–	-13.4% [at 11.4 µM]
Cc1ccccc1OCC(O)Cn1c2ccccc2c2ccccc21 (stereo not drawn)	12.6 µM (active)	–
O=C(OCC1CC(c2ccccc2)=NO1)c1ccc(Cl)cc1 (stereo not drawn)	inactive	–
O=c1c(-c2cccs2)nc2cncnc2n1Cc1ccccc1	6.31 µM (active)	–

Structure (SMILES)	AC50	activity, negative = inhibition
N#Cc1ccc(Oc2nc(C(N)=O)cc(-c3ccccc3)n2)cc1	inactive	–
CS(=O)(=O)Nc1cccc(-c2ccc3ncnc(NCc4cccnc4)c3c2)c1	0.398 µM (active)	–
Cc1ccc(S(=O)(=O)c2cc(N3CCOCC3)nc(-c3ccccc3)n2)cc1	–	-13.7% [at 2.29 µM]
C[C@@H](C(=O)O)c1ccc(C(=O)c2cccs2)cc1	inactive	–
CN(C)c1ncc2nc(-c3ccc(Cl)cc3)c(=O)n(C[C@H]3CCCO3)c2n1	inactive	–
O=C(OC(C(=O)NC1CCCC1)c1ccncc1)C1=Cc2ccccc2OC1 (stereo not drawn)	3.98 µM (active)	–
Cc1ccccc1-c1ccc2ncnc(N3CCN(C)CC3)c2c1	3.98 µM (active)	–
Cc1ccc(C(OC(=O)c2ccco2)C(=O)NC2CCCCC2)cc1 (stereo not drawn)	–	-11.1% [at 2.29 µM]
O=C(COc1ccc([N+](=O)[O-])cc1)Nc1ccc(C(=O)NCc2cccnc2)cc1	12.6 µM (active)	–
CCCn1nnnc1-c1cccc(Cl)c1	inactive	–
CC(C)OC(=O)/C(=C\c1ccc2c(c1)c1ccccc1n2C)NC(=O)c1ccccc1	1.12 µM (active)	–
O=C(NCC(c1cccnc1)N1CCOCC1)Nc1ccccc1 (stereo not drawn)	14.1 µM (active)	–
N=C(N)c1ccccc1	inactive	–
O=C(/C=C/c1cccnc1)c1ccc(NC(=O)c2cccc(Br)c2)cc1	2.24 µM (active)	–
O=c1[nH][nH]c(C(F)(F)F)c1C=Nc1ccccc1	inactive	–
O=C(CSc1nc2ccccc2c(=O)n1NC(=O)Cc1ccccc1)NCc1ccccc1Cl	5.62 µM (active)	–
CCCCCCCCCCCCCCCCCC(=O)O[C@H](CC(=O)O)C[N+](C)(C)C	inactive	–
COc1ccc(-c2coc3cc(OC)cc(O)c3c2=O)cc1	inactive	–
c1ccc(-n2cnc3cc(NCc4cccs4)ccc32)cc1	7.08 µM (active)	–
COc1cccc(NC(=O)COC(=O)c2c3c(nc4ccccc24)CCC(C)C3)c1 (stereo not drawn)	3.55 µM (active)	–
CCOc1ccc(N2C(=O)/C(=C/c3cccs3)N(CC(=O)OC)C2=S)cc1	inactive	–

Structure (SMILES)	AC50	activity, negative = inhibition
Cc1cc(NC(=O)c2ccccc2Cl)no1	inactive	–
Cc1cc(C)c2c(=O)[nH]c(SCC(=O)N(C)C)nc2n1	inactive	–
COc1ccc(NC(=O)CSc2nnc(C3CC3)n2N)cc1	–	-8.56% [at 11.4 µM]
Cc1ccc(CNC(=O)[C@H]2C[C@@H]2[C@H](NP(=O)(c2ccccc2)c2ccccc2)c2ccccc2)c(F)c1F	0.316 µM (active)	–
COc1ccc(/C=C/C(=O)NCc2cn(C)nc2C)cc1COc1ccc(Br)cc1	3.16 µM (active)	–
N[C@@H](Cn1ccc(=O)n(Cc2ccccc2C(=O)O)c1=O)C(=O)O	inactive	–
CCc1ncc(CO)n1Cc1cccc2ccccc12	–	-11.4% [at 11.4 µM]
C[C@H]1/C=C\CC(=O)OC[C@H](C)C(=O)N2CCC[C@@H]2C(=O)OC1	–	-17.6% [at 11.4 µM]
CCOc1ccc(C(F)(F)F)cc1NC(C)=O	inactive	–
c1ccc2cc(C3=NCCN3)ncc2c1	inactive	–
OCC1CCCN(Cc2ccc(-c3ccccc3)cc2)C1 (stereo not drawn)	inactive	–
CCOC(=O)N1CCC(NC(=O)CSCc2cnn(-c3ccccc3)c2-n2cccc2)CC1	12.6 µM (active)	–
COc1ccc(C)cc1NC(=O)CCC(=O)Nc1nnc(C(F)(F)F)s1	inactive	–
C/C(=N\NC(=O)c1ccc(Cl)cc1)c1cccc(NC(=O)C(C)C)c1	15.8 µM (active)	–
CC(C)CC(=O)N1CCN(Cc2cccc(F)c2)CC1	inactive	–
CN(C)C(=O)c1ccc(-c2ccc3ncnc(NCc4cccs4)c3c2)cc1	10 µM (active)	–
COc1ccc(Oc2ncc3nc(C)c(=O)n(C[C@H]4CCCO4)c3n2)cc1	3.98 µM (active)	–
O=C(Nc1ccccc1)N1CC[C@@]2(CCCN(C(=O)c3ccco3)C2)C1	inactive	–
COc1ccc(NC(C)=O)cc1NC(=O)CN1CCN(CC(=O)Nc2ccccc2Cl)CC1	12.6 µM (active)	–
O=C1O/C(=C\Br)CC[C@@H]1c1cccc2ccccc12	3.98 µM (active)	–
N#Cc1cccc(NC(=O)N2CC[C@@]3(CCCN(C(=O)c4ccncc4)C3)C2)c1	15.8 µM (active)	–
